BH1578 lux ind – induces V. cholerae light production without autoinducers; V. cholerae BH1578 lux reporter, luminescence, 6 h; activation, % at 18.7 µM; hit rate 0.16% among 350,000; in the data active = activation mostly above about 9.7%, no sharp cut-off; inconclusive = no clear call, values can overlap the other calls; inactive = mostly below about 3.7%
BJeLR lethal – BJeLR cell viability loss; BJeLR (HRASV12) viability, CellTiter-Glo ATP luminescence, 48 h; inhibition, % (concentration not given with the values); hit rate 0.17% among 300,000; in the data active = inhibition above about 50%; inconclusive = no clear call, values can overlap the other calls
BoNT F protease – blocks Botulinum neurotoxin F light chain protease; Multiplex microsphere protease cleavage assay, flow cytometry; hit rate 0.22% among 360,000; AID 588497; inhibition, % at 10 µM; in the data active = inhibition above about 35%, passing the limit was not always enough; inconclusive = no clear call, values can overlap the other calls; also: plate controls were buffer without enzyme for full effect and enzyme alone for no effect
Bead autofluor – compound fluorescence in toxin protease inhibitor counterscreen; compound autofluorescence counterscreen, microsphere flow cytometry; active compounds read high; hit rate 3.1% among 360,000; AID 624483; fluorescence intensity (no concentration beside the values); in the data active = fluorescence intensity above about 16000; inconclusive = no clear call, values can overlap the other calls
BoNT-A LC inh2 – blocks Botulinum neurotoxin A light chain protease | multiplex microsphere protease substrate cleavage, flow cytometry | inhibition, % at 10 µM | hit rate 0.17% among 360,000 | AID 588499; also: plate controls were buffer without enzyme for full effect and enzyme alone for no effect
Anthrax LF prot – anthrax lethal factor protease inhibition | P15917 | multiplex microsphere protease cleavage assay, LF | inhibition, % at 10 µM | hit rate 0.12% among 360,000 | AID 588501; also: plate controls were buffer without enzyme for full effect and enzyme alone for no effect
Active calls of the source: *. In the library only some 3.7% were active in any assay of this set; here they are far more common. Rule as the data show it, unless noted: active = inhibition above about 30%; inconclusive = no clear call, values can overlap the other calls; inactive = below that.

What do the screens show for `CC(=O)Nc1cncc(-c2cnn(CC(C)C)c2)n1`?
BH1578 lux ind: 0.9; BoNT F protease: -0.7; Bead autofluor: 2928; BoNT-A LC inh2: -0.2; Anthrax LF prot: -1.7

Results for O=C(c1ccncc1)c1ccc(N2CCN(C3CC(=O)N(Cc4cccs4)C3=O)CC2)cc1 (stereo not given) ?
BH1578 lux ind: -0.2; BJeLR lethal: -6.6; BoNT F protease: -12.5; Bead autofluor: 5581; BoNT-A LC inh2: -1.6; Anthrax LF prot: -0.8

Results for CCc1nnc(NC(=O)C2CCN(c3nc(C)cc(C)n3)CC2)s1 ?
BH1578 lux ind: -5.6; BJeLR lethal: -0.5; BoNT F protease: -5.5; Bead autofluor: 24756*; BoNT-A LC inh2: -3.2; Anthrax LF prot: -1.8

Results for Cc1c(C(=O)N2CCC3(CC2)OCCO3)oc2ccccc12 ?
BH1578 lux ind: 0.7; BJeLR lethal: 19.7; BoNT F protease: 5.6; Bead autofluor: 18025*; BoNT-A LC inh2: 4.5; Anthrax LF prot: 4.9

What do the screens show for `CCc1nc2ccc(C(=O)NCCOc3ccc(OC)cc3)cn2c1N(CC)CCOC`?
BH1578 lux ind: inactive; BoNT F protease: 2.0; Bead autofluor: 3848; BoNT-A LC inh2: 0.1; Anthrax LF prot: -7.3

What do the screens show for `CCCCCCN1CCN(C2CN(Cc3cn(Cc4ccc(C)cc4)nn3)S(=O)(=O)C2)CC1` (stereo not given)?
BoNT F protease: 3.6; Bead autofluor: 5718; BoNT-A LC inh2: 0.8; Anthrax LF prot: -1.2

Results for Cc1ccc(NC(=O)COC(=O)Cn2c(C)csc2=O)cc1C ?
BH1578 lux ind: -2.0; BJeLR lethal: -3.1; BoNT F protease: -9.3; Bead autofluor: 17233*; BoNT-A LC inh2: -2.8; Anthrax LF prot: -5.8

What do the screens show for `CS(=O)(=O)N1CCC(C(=O)Nc2cccc(C(F)(F)F)c2)CC1`?
BH1578 lux ind: 7.1; BJeLR lethal: -3.4; BoNT F protease: -29.0; Bead autofluor: 5053; BoNT-A LC inh2: -2.5; Anthrax LF prot: 4.3

How did CCc1nc2scc(-c3ccc(C)cc3)c2c(=O)n1N do in these assays?
BH1578 lux ind: -0.2; BJeLR lethal: -3.7; BoNT F protease: 1.3; Bead autofluor: 2177; BoNT-A LC inh2: -0.6; Anthrax LF prot: -0.7

What do the screens show for `O=C(Cn1c(=O)n(Cc2ccco2)c(=O)c2c3c(sc21)CCCC3)Nc1ccccc1`?
BH1578 lux ind: 10.1; BJeLR lethal: 11.0; BoNT F protease: 9.6; Bead autofluor: 2482; BoNT-A LC inh2: 0.4; Anthrax LF prot: -1.8

How did CCOC(=O)c1nn(-c2ccccc2)c2nc(-c3ccc(OC)cc3)c(C#N)c(=O)n12 do in these assays?
BH1578 lux ind: -0.6; BJeLR lethal: -4.1; BoNT F protease: -8.0; Bead autofluor: 2378; BoNT-A LC inh2: -0.3; Anthrax LF prot: -1.9

What do the screens show for `Cc1c(Cl)ccc2c1NC(=O)[C@]21N[C@@H](Cc2ccccc2)[C@H]2C(=O)N(c3ccc(F)cc3)C(=O)[C@H]21`?
BH1578 lux ind: inactive; BJeLR lethal: 7.0; BoNT F protease: -1.4; Bead autofluor: 23930*; BoNT-A LC inh2: inconclusive; Anthrax LF prot: -2.5

What do the screens show for `CC1NC(=O)c2cc3ccccc3cc2-n2c1nc1cc(Cl)ccc1c2=O` (stereo not given)?
BH1578 lux ind: -0.6; BoNT F protease: 1.7; Bead autofluor: 2902; BoNT-A LC inh2: -0.2; Anthrax LF prot: -0.7

What do the screens show for `CC(=NCc1cccnc1)c1c(O)n(-c2ccccc2)c(=O)[nH]c1=O`?
BH1578 lux ind: 0.3; BJeLR lethal: 5.4; BoNT F protease: -3.6; Bead autofluor: 20066*; BoNT-A LC inh2: -2.2; Anthrax LF prot: -3.4

Results for Cc1cccc(OCC(=O)Nc2ccc(C(=O)NCc3cccnc3)cc2)c1 ?
BJeLR lethal: 55.0*

What do the screens show for `Cc1cccn2c(=O)c(C=O)c(N3CCCCCC3)nc12`?
BH1578 lux ind: -0.2; BJeLR lethal: 0.0; BoNT F protease: 0.9; Bead autofluor: 19642*; BoNT-A LC inh2: 0.9; Anthrax LF prot: -4.2

What do the screens show for `CCOC(=O)Nc1ccc2nc(-c3cscn3)[nH]c2c1`?
BH1578 lux ind: 4.0; BoNT F protease: -4.3; Bead autofluor: 2919; BoNT-A LC inh2: 0.1; Anthrax LF prot: 6.2

What do the screens show for `Cc1ccc(N(CCCCN2C(=O)c3ccccc3C2=O)C(=O)c2cccc([N+](=O)[O-])c2)cc1`?
BH1578 lux ind: 5.3; BJeLR lethal: 5.7; BoNT F protease: 0.8; Bead autofluor: 16296*; BoNT-A LC inh2: 1.1; Anthrax LF prot: -1.3

What do the screens show for `CSc1nnc(-c2ccc(O)cc2)n1C`?
BH1578 lux ind: -0.2; BJeLR lethal: -5.2; BoNT F protease: 3.5; Bead autofluor: 21757*; BoNT-A LC inh2: 4.6; Anthrax LF prot: 1.8

How did O=S(=O)(/N=C/c1c(O)ccc2ccccc12)c1ccccc1 do in these assays?
BH1578 lux ind: -0.3; BJeLR lethal: -2.8; BoNT F protease: 42.2*; Bead autofluor: 3955; BoNT-A LC inh2: -0.9; Anthrax LF prot: 1.7

Results for Cc1cccc(C(=O)NC2=NCCS2)c1 ?
BH1578 lux ind: -0.4; BJeLR lethal: -2.7; BoNT F protease: -4.5; Bead autofluor: 4810; BoNT-A LC inh2: -0.9; Anthrax LF prot: -4.2

Results for CCN(CC)c1ccc2cc(C(C)=O)c(=O)oc2c1 ?
BH1578 lux ind: inactive; BJeLR lethal: 4.3; BoNT F protease: 1.0; Bead autofluor: 4680; BoNT-A LC inh2: 3.1; Anthrax LF prot: 0.6

How did O=C(Cn1cncn1)NCc1ccccc1Br do in these assays?
BH1578 lux ind: inactive; BJeLR lethal: -3.0; BoNT F protease: -1.8; Bead autofluor: 20396*; BoNT-A LC inh2: inconclusive; Anthrax LF prot: -2.8

What do the screens show for `CCCCN1C(=O)C(C2c3ccccc3C(=O)N2Cc2ccccc2)C(=O)NC1=S` (stereo not given)?
BH1578 lux ind: inactive; BJeLR lethal: 0.4; BoNT F protease: 3.7; Bead autofluor: 21741*; BoNT-A LC inh2: 1.2; Anthrax LF prot: -1.2

What do the screens show for `CCc1ncc(C(O)c2ccc(Cl)cc2)n1Cc1ccccc1` (stereo not given)?
BH1578 lux ind: -0.2; BoNT F protease: -5.3; Bead autofluor: 2926; BoNT-A LC inh2: -0.7; Anthrax LF prot: -8.2

How did COc1cc(C=C2NC(=O)NC2=O)ccc1O do in these assays?
BH1578 lux ind: -5.0; BoNT F protease: 2.9; Bead autofluor: 3587; BoNT-A LC inh2: -0.3; Anthrax LF prot: -6.2

Results for CCOC(=O)N1CCN(C(=O)c2ccc(N(Cc3ccc(C)cc3)S(C)(=O)=O)cc2)CC1 ?
BH1578 lux ind: -0.2; BJeLR lethal: 8.0; BoNT F protease: -2.0; Bead autofluor: 23851*; BoNT-A LC inh2: -2.2; Anthrax LF prot: -3.0

What do the screens show for `Cc1ccc(NC(=O)CSc2nnc(-c3cccnc3)n2-c2ccc(C)cc2)cc1`?
BH1578 lux ind: inactive; BJeLR lethal: -7.1; BoNT F protease: 3.1; Bead autofluor: 2880; BoNT-A LC inh2: 0.6; Anthrax LF prot: 1.0

Bioassay records deposited in PubChem by several laboratories.
